Measured values as given in PubChem BioAssay (NCI).
The panel holds about 83,000 compounds, 20% with a hit somewhere; the sample as a whole holds those more often.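 For each line, cells grew in 96-well plates with the test compound present at a single concentration for 48 hours.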 Values without a mark were called inactive. Calls of active or inactive are those of the source. The calls were made as follows: active = growth percent below 10; inactive = the rest.

Key:
Assay in all cases: NCI-60 one-dose screen, 48 h (100 = growth as untreated, 0 = no growth, -100 = all killed)
Details in all cases: 10 µM unless noted
HCT-15 colon = system: HCT-15 colon
HT29 colon = system: HT29 colon
SNB-75 CNS = system: SNB-75 CNS
SNB-19 CNS = system: SNB-19 CNS
U251 CNS = system: U251 CNS
PC-3 prostate = system: PC-3 prostate
SK-MEL-5 melanoma = system: SK-MEL-5 melanoma
UACC-62 melanoma = system: UACC-62 melanoma
LOX IMVI melanoma = system: LOX IMVI melanoma
SK-MEL-28 melanoma = system: SK-MEL-28 melanoma
SK-MEL-2 melanoma = system: SK-MEL-2 melanoma
SN12C renal = system: SN12C renal
UO-31 renal = system: UO-31 renal
TK-10 renal = system: TK-10 renal
ACHN renal = system: ACHN renal
CAKI-1 renal = system: CAKI-1 renal
A498 renal = system: A498 renal
CCRF-CEM leukemia = system: CCRF-CEM leukemia
MOLT-4 leukemia = system: MOLT-4 leukemia

## Cn1cc(-c2nnc(-c3cn(C)c4ncc(Br)cc34)s2)c2cc(Br)ccc21
HCT-15 colon
  growth: 98.4%
HT29 colon
  growth: 100%
SNB-75 CNS
  growth: 64.3%
SNB-19 CNS
  growth: 94.9%
U251 CNS
  growth: 85.2%
PC-3 prostate
  growth: 90.3%
SK-MEL-5 melanoma
  growth: 93.1%
UACC-62 melanoma
  growth: 86.7%
LOX IMVI melanoma
  growth: 95.8%
SK-MEL-28 melanoma
  growth: 95.9%
SK-MEL-2 melanoma
  growth: 101%
SN12C renal
  growth: 94.5%
UO-31 renal
  growth: 79.8%
TK-10 renal
  growth: 108%
ACHN renal
  growth: 94.2%
CAKI-1 renal
  growth: 73.9%
A498 renal
  growth: 52.6%
CCRF-CEM leukemia
  growth: -27.5% (active)
MOLT-4 leukemia
  growth: 97.3%

## CC(C)C1=NOC(=O)C1=Cc1cn(-c2ccco2)nc1-c1ccccc1
HCT-15 colon
  growth: 77.8%
HT29 colon
  growth: 86.3%
SNB-75 CNS
  growth: 80.8%
SNB-19 CNS
  growth: 89.8%
U251 CNS
  growth: 75.6%
PC-3 prostate
  growth: 78%
SK-MEL-5 melanoma
  growth: 95.3%
UACC-62 melanoma
  growth: 87.6%
LOX IMVI melanoma
  growth: 39.3%
SK-MEL-28 melanoma
  growth: 99%
SK-MEL-2 melanoma
  growth: 113%
SN12C renal
  growth: 87.4%
UO-31 renal
  growth: 71.5%
TK-10 renal
  growth: 110%
ACHN renal
  growth: 92.3%
CAKI-1 renal
  growth: 73.8%
A498 renal
  growth: 98.6%
CCRF-CEM leukemia
  growth: 32.9%
MOLT-4 leukemia
  growth: 20.7%

## Nc1ccc(Cl)c([N+](=O)[O-])c1
HCT-15 colon
  growth: 87.8%
HT29 colon
  growth: 106%
SNB-75 CNS
  growth: 89.3%
SNB-19 CNS
  growth: 108%
U251 CNS
  growth: 99.1%
PC-3 prostate
  growth: 88.3%
SK-MEL-5 melanoma
  growth: 97.6%
UACC-62 melanoma
  growth: 80.1%
LOX IMVI melanoma
  growth: 66.9%
SK-MEL-28 melanoma
  growth: 100%
SK-MEL-2 melanoma
  growth: 97.4%
SN12C renal
  growth: 105%
UO-31 renal
  growth: 101%
TK-10 renal
  growth: 103%
ACHN renal
  growth: 87%
CAKI-1 renal
  growth: 78.8%
A498 renal
  growth: 89.5%
CCRF-CEM leukemia
  growth: 94%
MOLT-4 leukemia
  growth: 106%

## c1ccc(-c2n[nH]c(-c3ccccn3)n2)nc1
HCT-15 colon
  growth: 96.4%
HT29 colon
  growth: 108%
SNB-75 CNS
  growth: 101%
SNB-19 CNS
  growth: 99.5%
U251 CNS
  growth: 110%
PC-3 prostate
  growth: 94.4%
SK-MEL-5 melanoma
  growth: 102%
UACC-62 melanoma
  growth: 104%
LOX IMVI melanoma
  growth: 115%
SK-MEL-28 melanoma
  growth: 149%
SK-MEL-2 melanoma
  growth: 108%
SN12C renal
  growth: 111%
UO-31 renal
  growth: 93.8%
TK-10 renal
  growth: 116%
ACHN renal
  growth: 107%
CAKI-1 renal
  growth: 81.1%
A498 renal
  growth: 224%
CCRF-CEM leukemia
  growth: 103%
MOLT-4 leukemia
  growth: 128%

## CCN=Cc1c(O)c(O)c(C(C)C)c2cc(C)c(-c3c(C)cc4c(C(C)C)c(O)c(O)c(C=NCC)c4c3O)c(O)c12
HCT-15 colon
  growth: 23.2%
HT29 colon
  growth: 25%
SNB-75 CNS
  growth: 57.7%
SNB-19 CNS
  growth: 27.3%
U251 CNS
  growth: 25.8%
PC-3 prostate
  growth: 29.4%
SK-MEL-5 melanoma
  growth: 95.4%
UACC-62 melanoma
  growth: 76.8%
LOX IMVI melanoma
  growth: 39.1%
SK-MEL-28 melanoma
  growth: 74.9%
SK-MEL-2 melanoma
  growth: 51.4%
SN12C renal
  growth: 54.9%
UO-31 renal
  growth: 39.2%
TK-10 renal
  growth: 43.5%
ACHN renal
  growth: 24.4%
CAKI-1 renal
  growth: 73.3%
A498 renal
  growth: 69.5%
CCRF-CEM leukemia
  growth: 20.1%
MOLT-4 leukemia
  growth: 32.8%

## CCCCCCCCN(CCCCCCCC)CC(O)c1ccc(Cl)c(C)c1Cl (centres undefined)
HCT-15 colon
  growth: 80.1%
HT29 colon
  growth: 42.2%
SNB-75 CNS
  growth: 86.8%
SNB-19 CNS
  growth: 93.2%
U251 CNS
  growth: 91.3%
PC-3 prostate
  growth: 72.9%
SK-MEL-5 melanoma
  growth: 101%
UACC-62 melanoma
  growth: 89.2%
LOX IMVI melanoma
  growth: 53.5%
SK-MEL-28 melanoma
  growth: 106%
SK-MEL-2 melanoma
  growth: 123%
SN12C renal
  growth: 84%
UO-31 renal
  growth: 45.1%
TK-10 renal
  growth: 94.6%
ACHN renal
  growth: 74.7%
CAKI-1 renal
  growth: 72.5%
A498 renal
  growth: 70.7%
CCRF-CEM leukemia
  growth: 78%
MOLT-4 leukemia
  growth: 91.4%

## CCC(C)[C@H](NC(=O)NC(=O)NC(=O)CI)C(=O)OC (some centres undefined)
HCT-15 colon
  growth: 14.9%
HT29 colon
  growth: 42.3%
SNB-75 CNS
  growth: 92.1%
SNB-19 CNS
  growth: 93.8%
U251 CNS
  growth: 93.2%
PC-3 prostate
  growth: 93.3%
SK-MEL-5 melanoma
  growth: 91.5%
UACC-62 melanoma
  growth: 88.9%
LOX IMVI melanoma
  growth: -79.2% (active)
SK-MEL-28 melanoma
  growth: 87.7%
SK-MEL-2 melanoma
  growth: 86.1%
SN12C renal
  growth: 89.3%
UO-31 renal
  growth: -21.3% (active)
TK-10 renal
  growth: 91.8%
ACHN renal
  growth: 57.3%
CAKI-1 renal
  growth: -59.6% (active)
A498 renal
  growth: 89.1%
CCRF-CEM leukemia
  growth: -46.2% (active)
MOLT-4 leukemia
  growth: -16.7% (active)

## CCCCCN(CCCCC)CCCCCCCCN1CCCc2ccccc21
HCT-15 colon
  growth: 89.7%
HT29 colon
  growth: 25.6%
SNB-75 CNS
  growth: 76.6%
SNB-19 CNS
  growth: 102%
U251 CNS
  growth: 101%
PC-3 prostate
  growth: 79.5%
SK-MEL-5 melanoma
  growth: 100%
UACC-62 melanoma
  growth: 101%
LOX IMVI melanoma
  growth: 61.4%
SK-MEL-28 melanoma
  growth: 105%
SK-MEL-2 melanoma
  growth: 89.7%
SN12C renal
  growth: 89.7%
UO-31 renal
  growth: 62%
TK-10 renal
  growth: 89%
ACHN renal
  growth: 91.1%
CAKI-1 renal
  growth: 54.8%
A498 renal
  growth: 114%
CCRF-CEM leukemia
  growth: 81.7%
MOLT-4 leukemia
  growth: 27.7%

## C[C@@H](NC(=O)[C@@H](CC(=O)N1CCC(N2CCCCC2)CC1)N1C(=O)[C@@H](N2C(=O)OC[C@@H]2c2ccccc2)[C@H]1/C=C/c1cccc(Cl)c1)c1ccccc1
HCT-15 colon
  growth: 32.8%
HT29 colon
  growth: 1.92% (active)
SNB-75 CNS
  growth: 70.8%
SNB-19 CNS
  growth: 82.2%
U251 CNS
  growth: 55.2%
PC-3 prostate
  growth: 56.1%
SK-MEL-5 melanoma
  growth: -89% (active)
UACC-62 melanoma
  growth: 89.5%
LOX IMVI melanoma
  growth: -43.2% (active)
SK-MEL-28 melanoma
  growth: -29.4% (active)
SK-MEL-2 melanoma
  growth: 96.8%
SN12C renal
  growth: 84.4%
UO-31 renal
  growth: 58.9%
TK-10 renal
  growth: 78.9%
ACHN renal
  growth: 91.6%
CAKI-1 renal
  growth: 69.7%
A498 renal
  growth: 84.6%
CCRF-CEM leukemia
  growth: 50.1%
MOLT-4 leukemia
  growth: 26.7%

## CN(C)c1ccc(N=Nc2ccc3ccccc3c2)cc1
HCT-15 colon
  growth: 55.5%
HT29 colon
  growth: 78.7%
SNB-75 CNS
  growth: 77.4%
SNB-19 CNS
  growth: 100%
U251 CNS
  growth: 76.3%
PC-3 prostate
  growth: 75.6%
SK-MEL-5 melanoma
  growth: 87.3%
UACC-62 melanoma
  growth: 90.8%
LOX IMVI melanoma
  growth: 72.6%
SK-MEL-28 melanoma
  growth: 103%
SK-MEL-2 melanoma
  growth: 98.7%
SN12C renal
  growth: 87%
UO-31 renal
  growth: 57%
TK-10 renal
  growth: 91.4%
ACHN renal
  growth: 87.8%
CAKI-1 renal
  growth: 91.4%
CCRF-CEM leukemia
  growth: 72%
MOLT-4 leukemia
  growth: 80.8%
